An excerpt weighted towards active compounds, which were near 1.7% of everything screened.
HEK293 tox: qHTS of GLP-1 Receptor Inverse Agonists: Cytotox Screen. 410,000 compounds, 0.13% hits. HEK293 cAMP-luciferase reporter cells, luminescence, 24 h. Potency, µM (titrated, usually from 38.3 µM), hits mostly inhibitors. AID 624418, 2012;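 further: loss of luciferase light is scored as toxicity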
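MLSMR compounds, 24 hr on cells at 37 deg C/5% CO2; luminescence after luciferase reagent (12 min RT). Inhibition counted as the undesired cytotoxic outcome.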
GLP-1R inv ag: qHTS of GLP-1 Receptor Inverse Agonists (Inhibition Mode); HEK293 GLP-1R CRE-luciferase, luminescence, 24 h; GLP-1R form is constitutively active; 410,000 compounds, 1.6% hits; Potency, µM (titrated, usually from 38.3 µM), actives largely listed as inhibitors; AID 624417, 2012; Glucagon-like peptide 1 receptor (Homo sapiens), P43220; further: nearly all actives have a fitted effect of over 55% in size
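Constitutively active GLP-1R drives a cAMP-responsive luciferase in stably transfected HEK293 cells; test compounds are added after overnight (12 h) attachment and left 24 hr, and signal loss in luminescence marks inhibition.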
GLP-1R agonist: qHTS of GLP-1 Receptor Agonists | 380,000 compounds, 0.007% hits | HEK293 GLP-1R CRE-luciferase, luminescence, 4-6 h; cells express a hypersensitive GLP-1R form | Potency, µM (series often up to 45.6 µM), actives largely listed as activators | AID 624172, 2012
RGS4 inhibitor: Inhibitors of Regulator of G Protein Signaling (RGS) 4: qHTS. AID 504845, 2011. Transcreener GDP fluorescence polarization, RGS4-accelerated GTP hydrolysis. Regulator of G-protein signaling 4 (Homo sapiens), P49798. Potency, µM (titrated, usually from 114 µM), hits mostly inhibitors. 390,000 compounds, 0.039% hits; further: nearly all actives have a fitted effect of over 75% in size
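MLSMR compounds (23 nl, pin-transferred) preincubated 10 min at room temperature with a 500nM (2x) first reagent, then RGS4 at 900nM (2x) plus Transcreener GDP mix added; fluorescence polarization (620/688 nm) read before and after 90 min at 30 °C.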
PTHR1 agonist: qHTS for PTHR1 Agonists: Primary Screen | Parathyroid hormone/parathyroid hormone-related peptide receptor (Homo sapiens), Q03431 | HEK293 GP2 PTHR1 cells, GloSensor cAMP luminescence, 1 h | Potency, µM (titrated, usually from 115 µM), hits mostly activators | 410,000 compounds, 0.075% hits; further: nearly all actives have a fitted effect of over 55% in size
Target sequence (Q03431 whole entry, looked up): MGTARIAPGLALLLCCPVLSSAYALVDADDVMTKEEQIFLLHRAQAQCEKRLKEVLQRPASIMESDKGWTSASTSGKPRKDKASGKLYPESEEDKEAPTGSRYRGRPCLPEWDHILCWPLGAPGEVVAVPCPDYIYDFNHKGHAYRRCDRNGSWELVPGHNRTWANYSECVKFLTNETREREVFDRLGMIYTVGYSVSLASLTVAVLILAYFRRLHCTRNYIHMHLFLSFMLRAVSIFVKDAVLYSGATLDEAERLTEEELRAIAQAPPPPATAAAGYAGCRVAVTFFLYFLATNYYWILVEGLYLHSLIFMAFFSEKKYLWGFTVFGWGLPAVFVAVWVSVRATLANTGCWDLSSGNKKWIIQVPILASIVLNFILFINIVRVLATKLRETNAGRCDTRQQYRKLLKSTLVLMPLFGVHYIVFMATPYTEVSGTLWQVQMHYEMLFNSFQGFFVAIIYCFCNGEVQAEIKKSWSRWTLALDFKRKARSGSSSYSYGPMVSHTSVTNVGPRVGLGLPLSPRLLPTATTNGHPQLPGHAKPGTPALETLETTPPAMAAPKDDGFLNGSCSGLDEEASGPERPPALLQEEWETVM
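HEK-293-derived GP2 cells expressing PTHR1 and a GloSensor cAMP reporter, 3,000/well, plated overnight, given luciferin plus IBMX (each 0.5 mM as added) for 1 h at 37 °C, then compound for 1 h at 37 °C. Luminescence was read after 15 min at room temperature.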
Of the large screens only hits and unclear results are named; the others gave an inactive call. The call rests on the fitted dose curve; in most records, active means well fitted curve in the direction sought with a large enough effect; inconclusive means small, poorly fitted or top-dose-only effect, or another doubt; inactive means no such curve, though single readings can be large; an effect the other way counts as inactive or inconclusive.

CCOc1ccccc1NC(=O)Cn1nnc2sc(-c3ccccc3)cc2c1=O	none (no result: GLP-1R agonist)
CSc1ccc(C(=O)N2CCC(CCC(=O)NCc3ccc(F)cc3)CC2)cc1	GLP-1R inv ag inconclusive
CC(=O)c1ccc(NC(=O)C2CCN(c3nnc(C)c4c(C)n(-c5ccccc5)nc34)CC2)cc1	none (no result: GLP-1R agonist)
CC1CCCC(NC(=O)c2cccc(S(=O)(=O)N3CCN(c4ccccc4)CC3)c2)C1C (stereo not given)	none
NC(=O)c1ccc(NC(=O)CCCN2C(=O)NC3(CCCC3)C2=O)cc1	none
Cc1cccc(CS(=O)(=O)Cc2ccc(C(=O)NCc3ccc(F)cc3)o2)c1	none (no result: GLP-1R agonist)
CCCN1CCN(C(=O)C2CCN(c3ncnc4c3nc3n4CCCCC3)CC2)CC1	none
Cc1ccc(-c2nc(SCC(=O)NCc3ccco3)c3c(=O)n(C)c(=O)n(C)c3n2)cc1	none (no result: GLP-1R agonist)
CCc1cccc(CC)c1N1C(=O)CSCC1=O	none (no result: RGS4 inhibitor)
O=C(NCc1ccncc1)c1cccc(S(=O)(=O)NCc2ccccc2)c1	none
Fc1ccc(COc2ccc(Br)cc2CNCc2ccncc2)cc1	GLP-1R inv ag inconclusive
O=C(NC(=S)N1CCN(c2c(Cl)cccc2[N+](=O)[O-])CC1)c1cccs1	HEK293 tox 7.1µM
CCOc1ccc(-c2ccc(SC)nn2)cc1	GLP-1R inv ag 2.24µM
COc1ccc(C(=O)NC2CCCN(Cc3ccc(Cl)cc3)C2)c(OC)c1 (stereo not given)	GLP-1R inv ag 7.9µM
O=C1CN(C(=O)c2ccc(Br)o2)C(c2ccccc2)c2cc(Br)ccc2N1 (stereo not given)	GLP-1R inv ag 7.1µM
Fc1ccc(C2c3[nH]c4ccccc4c3CCN2Cc2cccn2-c2ncccn2)cc1 (stereo not given)	GLP-1R inv ag 11µM
COc1cccc(C(=O)NC2CC3CCCC(C2)N3CC(=O)Nc2ccccc2C(F)(F)F)c1 (stereo not given)	GLP-1R inv ag 2.2µM
COC(=O)c1cc(=O)n(Cc2cccs2)c(=Nc2ccc(F)cc2)s1	HEK293 tox inconclusive, GLP-1R inv ag 3.5µM
CCOC(=O)c1ccccc1Nc1cn(C(C)=O)c2ccccc12	none
Cc1ccc(C23CC4CC(CC(NC(=O)N5CCN(C)CC5)(C4)C2)C3)cc1	GLP-1R inv ag inconclusive
COCc1c(C(=O)N2CCN(Cc3c(F)cccc3Cl)CC2)oc2ccccc12	GLP-1R inv ag 10µM
O=C(NCC1CCCCC1)c1cc(-c2cc(F)ccc2OCC2CCCO2)n[nH]1 (stereo not given)	GLP-1R inv ag inconclusive (no result: RGS4 inhibitor)
CC(C)C(C(=O)O)N1C(=O)C2C3CCC(C3)C2C1=O (stereo not given)	none (no result: RGS4 inhibitor)
COC(=O)C1=C(C)NC(C)=C(C(=O)OCCSc2ccccc2)C1C (stereo not given)	RGS4 inhibitor 38µM (no result: HEK293 tox, GLP-1R inv ag, GLP-1R agonist, PTHR1 agonist)
CCCN(CCC)Cc1c(C(=O)N/N=C/C(C)=C\c2ccco2)nnn1-c1nonc1N	GLP-1R inv ag 3.55µM
CCOC(=O)c1cnc(-n2nc(C)cc2C)nc1NCc1ccccc1	HEK293 tox inconclusive, GLP-1R inv ag 3.5µM
CCOC(=O)c1c(NC(=O)COc2ccc(OC)cc2)sc(C(=O)N(CC)CC)c1C	GLP-1R inv ag 7.9µM (no result: GLP-1R agonist)
CC12CCC(C(=O)n3c1nc1ccccc13)C2(C)C (stereo not given)	GLP-1R inv ag 1.58µM, PTHR1 agonist inconclusive
CN(CCOc1ccccc1)S(=O)(=O)c1ccccc1C#N	none
CC(C)Nc1cc(C(F)(F)F)nc(-c2ccccn2)n1	HEK293 tox inconclusive
CCCCN(c1nc2ccccc2nc1Cl)S(=O)(=O)c1ccc(C)cc1	GLP-1R inv ag 10µM
Cc1ccc(OCCNC(=O)c2cccc(S(=O)(=O)NCc3ccccc3)c2)cc1	HEK293 tox inconclusive, GLP-1R inv ag 5µM
CCCCN1CC(COCc2ccccc2)Oc2cccc(Oc3ccc(F)cc3)c2S1(=O)=O (stereo not given)	GLP-1R inv ag 3.55µM
O=C(Nc1ccc2c(c1)N(S(=O)(=O)c1cccs1)CCC2)c1c(F)cccc1Cl	GLP-1R inv ag 7.94µM
COCCn1c(C)cc(C(=O)CSc2nnnn2C2CCCC2)c1C	GLP-1R inv ag 2.24µM
COc1ccc(S(=O)(=O)NCCSc2nnnn2-c2ccccc2)cc1OC	none
O=C1CCCCC1Sc1nnc(-c2ccc3c(c2)OCO3)o1 (stereo not given)	GLP-1R inv ag 3.16µM
O=c1cc2c(nn1Cc1ccccc1Cl)-c1ccccc1CC2	GLP-1R inv ag 10µM, GLP-1R agonist inconclusive
O=C(Cn1cc(C(=O)C2CC2)c2ccccc21)NCc1ccc2c(c1)OCO2	GLP-1R inv ag 6.31µM
COc1ccc(-c2ocnc2C(=O)NCc2nn(-c3ccccc3)nc2C)cc1	GLP-1R inv ag 10µM
CC(=O)C(C(C)=O)C(c1ccccc1)c1nc2ccccc2[nH]c1=O (stereo not given)	none
Cc1ccc2c(c1)c1c(n2CC(O)Cn2c(C)nc3ccccc32)C(=O)CCC1 (stereo not given)	none
COc1ccc(CSC(=S)NNc2ccccc2)cc1	HEK293 tox inconclusive, GLP-1R inv ag inconclusive (no result: RGS4 inhibitor)
CCOC(=O)C1=C(c2ccccc2)N=c2s/c(=C\c3cccc(O)c3)c(=O)n2C1c1cccs1 (stereo not given)	GLP-1R inv ag 11.2µM
C(/Oc1ccccc1)=C1\Nn2c(nnc2-c2cc(-c3ccccc3)n[nH]2)S1	none (no result: HEK293 tox, GLP-1R inv ag, GLP-1R agonist, PTHR1 agonist)
COc1cc(C(=O)OCC(=O)N2c3ccccc3NC(=O)C2(C)C)ccc1OCC(C)C	GLP-1R inv ag inconclusive
Cc1ccccc1N(C(=O)Cn1nnc(-c2cccs2)n1)C(C(=O)NCCC(C)C)c1ccco1 (stereo not given)	GLP-1R inv ag 5.62µM, PTHR1 agonist inconclusive
Cc1ccc(N/N=C2\CCS(=O)(=O)c3sccc32)cc1	GLP-1R inv ag 4µM, RGS4 inhibitor inconclusive
COc1ccnc(Oc2ccc(F)cc2)c1C(=O)N/C=N/OCc1c(Cl)cccc1Cl	GLP-1R inv ag 10µM
Cc1ccsc1/C=N/NC(=O)c1nnn(-c2nonc2N)c1CN(C)c1ccccc1	GLP-1R inv ag 11.2µM
O=C(c1cc2c(s1)CCCC2)N1CCN(Cc2ccc3c(c2)OCO3)CC1	GLP-1R inv ag 13µM
Cc1ccc(S(=O)(=O)N2CCC(C(=O)NCc3ccccc3CN3CCCC3)CC2)cc1C	GLP-1R inv ag 4.5µM
O=C(CSc1nc2ccccc2s1)N1c2ccccc2Sc2ccccc21	GLP-1R inv ag 5.6µM, PTHR1 agonist inconclusive
COc1ccc(CCn2c(C3CCCCC3)nc3c(c(=O)c4ccccc4n3C)c2=O)cc1	HEK293 tox 5.01µM, GLP-1R inv ag inconclusive
